According to PubChem BioAssay (NCATS):
Records with an inconclusive call do not appear. Where a call stands in place of a potency, no number is given. Active and inactive are the calls of the source. Unless noted, calls follow the shape of the dose curve; as a rule, active = well fitted inhibition curve with a large enough effect; inconclusive = small, poorly fitted or top-dose-only effect; inactive = flat fitted curve, though single readings scatter.

What follows are compounds tested against Peptidyl-prolyl cis-trans isomerase NIMA-interacting 1 (Homo sapiens) (UniProt Q13526) (assay: qHTS Validation Assay to Find Inhibitors of Pin1 (AID 504536; active = well fitted inhibition curve with a large enough effect in the polarisation, with a control signal flat, not every such curve was filed as active; the % refers to the polarisation)). Details: Pin1 fluorescence polarization peptide binding assay; series mostly up to 57.5 µM.
Sequence of Peptidyl-prolyl cis-trans isomerase NIMA-interacting 1 (Homo sapiens) (Q13526 whole entry, looked up): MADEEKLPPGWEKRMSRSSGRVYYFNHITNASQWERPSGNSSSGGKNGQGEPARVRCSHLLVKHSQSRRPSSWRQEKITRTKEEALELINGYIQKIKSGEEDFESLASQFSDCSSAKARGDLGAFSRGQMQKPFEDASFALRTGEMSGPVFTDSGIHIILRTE
Outline: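 Fluorescence polarization competition: compounds (titration) displace HiFluor-488-labeled Pin1-1b peptide from Pin1 (0.3 uM final) in pH 7.5 HEPES buffer with DTT, 10 min at room temperature; %Activity normalized to no-enzyme wells, curves fitted.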

| SMILES | Potency |
| --- | --- |
| CNC(=O)c1cc2c(cn1)[nH]c1ccccc12 | inactive |
| O=S(=O)(c1cccc2c(Cl)cccc12)N1CCCNCC1 | inactive |
| N#CC(C#N)=C(N)/C(C#N)=C/c1ccc(O)cc1 | inactive |
| CCCCCC(O)CCCC(=O)O (configuration not stated) | inactive |
| Cn1c(=O)[nH]c2ncn(C)c2c1=O | inactive |
| CN1CCCC1CCOC(C)(c1ccccc1)c1ccc(Cl)cc1 (configuration not stated) | inactive |
| CCCn1c(=O)c(C)cn2nc(N)nc12 | inactive |
| CCCCCCCCCC(=O)NC(CN1CCOCC1)[C@H](O)c1ccccc1 (some centres not stated) | inactive |
| Cc1cc(Cn2cnc3c2C[C@@H](C(=O)O)N(C(=O)C(c2ccccc2)c2ccccc2)C3)ccc1N | inactive |
| CN1CC(O)C(O)C(O)C1CO (configuration not stated) | inactive |
| NCCNS(=O)(=O)c1cccc2c(Cl)cccc12 | inactive |
| CC#CCOC(=O)c1c(C)nc2sc3c(c2c1N)CCC(O)C3 (configuration not stated) | inactive |
| Cc1nc2n(c(=O)c1CCN1CCC(c3noc4cc(F)ccc34)CC1)CCCC2O (configuration not stated) | inactive |
| CC(=O)SC1CC2=CC(=O)CC[C@]2(C)C2CC[C@@]3(C)C(CC[C@@]34CCC(=O)O4)C12 (some centres not stated) | inactive |
| CCn1c(=O)[nH]c2cc(Cl)c(Cl)cc21 | inactive |
| N#CC(=C(\N)Sc1ccccc1N)/C(C#N)=C(/N)Sc1ccccc1N | inactive |
| N[C@H](C(=O)O)[C@H](Cc1ccccc1)C(=O)O | inactive |

| SMILES | Potency |
| --- | --- |
| CCCc1c(-c2ccc(O)cc2)nn(-c2ccc(O)cc2)c1-c1ccc(O)cc1 | inactive |
| CSC(=N)N | inactive |
| CC(C)[C@@H]1CC[C@@H](C)C[C@@H]1P(=O)(c1ccccc1)c1ccccc1 | inactive |
| Fc1ccc(CN(C2=NCCN2)c2c(Cl)cccc2Cl)cc1 | inactive |
| N[C@H](C(=O)O)[C@H]1C[C@@H]1C(=O)O | inactive |
| COc1cc(CNC(=O)CCCCCCC(C)C)ccc1O | inactive |
| C=CCN1CCc2cc(O)c(O)cc2C(c2ccccc2)C1 (configuration not stated) | inactive |
| C=CCN1CCc2c(cc(O)c(O)c2Br)[C@@H](c2ccccc2)C1 | inactive |
| Nc1nc2[nH]c(=O)cnc2c(=O)[nH]1 | inactive |
| COc1ccc(CCn2nnnc2C2(c3ccc(C)cc3)CC2)cc1 | inactive |
| Nc1ncnc2c1nc(Br)n2C1OC2COP(=O)(O)O[C@@H]2C1O (some centres not stated) | inactive |
| Oc1ccc(/C=C/c2ccc(/C=C/c3ccc(O)cc3)c(Br)c2)cc1 | inactive |
| CC(O)C(O)[C@H]1CNc2nc(N)[nH]c(=O)c2N1 (some centres not stated) | inactive |
| O[Si](CCCN1CCCCC1)(c1ccc(F)cc1)C1CCCCC1 (configuration not stated) | inactive |
| N=S(=O)(O)Cc1noc2ccccc12 | inactive |
| CC(N)(Cc1ccc(O)c(O)c1)C(=O)O (configuration not stated) | inactive |

The compounds below were run against Phosphoglycerate kinase, glycosomal (Trypanosoma brucei brucei) (UniProt P07378) (assay: qHTS Validation Assay to Find Inhibitors of Phosphoglycerate Kinase (AID 504547)). Details: enzymatic PGK inhibition, coupled luminescence read-out; series mostly up to 57.5 µM.
Sequence of Phosphoglycerate kinase, glycosomal (Trypanosoma brucei brucei) (P07378 whole entry, looked up): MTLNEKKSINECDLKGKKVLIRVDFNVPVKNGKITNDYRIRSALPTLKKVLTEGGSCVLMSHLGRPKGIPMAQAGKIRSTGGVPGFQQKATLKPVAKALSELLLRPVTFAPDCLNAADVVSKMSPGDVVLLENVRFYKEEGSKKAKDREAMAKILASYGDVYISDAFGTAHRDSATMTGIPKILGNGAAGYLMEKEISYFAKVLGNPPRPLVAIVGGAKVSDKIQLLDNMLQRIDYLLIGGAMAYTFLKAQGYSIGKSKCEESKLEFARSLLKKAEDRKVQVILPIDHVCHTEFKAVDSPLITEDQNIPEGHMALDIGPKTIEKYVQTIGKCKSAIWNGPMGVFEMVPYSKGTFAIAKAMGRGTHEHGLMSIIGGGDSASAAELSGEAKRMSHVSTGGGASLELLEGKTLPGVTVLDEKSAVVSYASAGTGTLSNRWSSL
Outline: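 In TEA buffer (100mM, pH 7.6) containing 5mM MgCl2 and 0.01% Tween-20, the GAPDH-coupled PGK reaction proceeded for 60 minutes at room temperature before a single luminescence reading using Kinase-Glo Plus.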

| SMILES | Potency |
| --- | --- |
| CNC(=O)c1cc2c(cn1)[nH]c1ccccc12 | inactive |
| O=C1Nc2ccc(I)cc2/C1=C/c1cc(Br)c(O)c(Br)c1 | inactive |
| O=S(=O)(c1cccc2c(Cl)cccc12)N1CCCNCC1 | inactive |
| N#CC(C#N)=C(N)/C(C#N)=C/c1ccc(O)cc1 | inactive |
| CCCCCC(O)CCCC(=O)O (configuration not stated) | inactive |
| Cn1c(=O)[nH]c2ncn(C)c2c1=O | inactive |
| CCCn1c(=O)c(C)cn2nc(N)nc12 | inactive |
| CN(C)S(=O)(=O)c1ccc2c(c1)/C(=C/c1cc3c([nH]1)CCCC3)C(=O)N2 | inactive |
| CCCCCCCCCC(=O)NC(CN1CCOCC1)[C@H](O)c1ccccc1 (some centres not stated) | inactive |
| Nc1ccc2c3c(cccc13)C(=O)NC2=O | inactive |
| Cc1cc(Cn2cnc3c2C[C@@H](C(=O)O)N(C(=O)C(c2ccccc2)c2ccccc2)C3)ccc1N | inactive |
| CN1CC(O)C(O)C(O)C1CO (configuration not stated) | inactive |
| NCCNS(=O)(=O)c1cccc2c(Cl)cccc12 | inactive |
| Cc1nc2n(c(=O)c1CCN1CCC(c3noc4cc(F)ccc34)CC1)CCCC2O (configuration not stated) | inactive |
| CCn1c(=O)[nH]c2cc(Cl)c(Cl)cc21 | inactive |
| N#CC(=C(\N)Sc1ccccc1N)/C(C#N)=C(/N)Sc1ccccc1N | inactive |
| N[C@H](C(=O)O)[C@H](Cc1ccccc1)C(=O)O | inactive |

| SMILES | Potency |
| --- | --- |
| CCCc1c(-c2ccc(O)cc2)nn(-c2ccc(O)cc2)c1-c1ccc(O)cc1 | inactive |
| CSC(=N)N | inactive |
| CC(C)[C@@H]1CC[C@@H](C)C[C@@H]1P(=O)(c1ccccc1)c1ccccc1 | inactive |
| Fc1ccc(CN(C2=NCCN2)c2c(Cl)cccc2Cl)cc1 | inactive |
| N[C@H](C(=O)O)[C@H]1C[C@@H]1C(=O)O | inactive |
| CC1=C(/C=C/C(C)=C/C=C/C(C)=C\C(=O)O)C(C)(C)CCC1 | inactive |
| COc1cc(CNC(=O)CCCCCCC(C)C)ccc1O | inactive |
| CN1C2CCC1CC(OC(c1ccccc1)c1ccccc1)C2 (configuration not stated) | inactive |
| C=CCN1CCc2cc(O)c(O)cc2C(c2ccccc2)C1 (configuration not stated) | inactive |
| C=CCN1CCc2c(cc(O)c(O)c2Br)[C@@H](c2ccccc2)C1 | inactive |
| Nc1nc2[nH]c(=O)cnc2c(=O)[nH]1 | inactive |
| COc1ccc(CCn2nnnc2C2(c3ccc(C)cc3)CC2)cc1 | inactive |
| Nc1ncnc2c1nc(Br)n2C1OC2COP(=O)(O)O[C@@H]2C1O (some centres not stated) | inactive |
| Oc1ccc(/C=C/c2ccc(/C=C/c3ccc(O)cc3)c(Br)c2)cc1 | inactive |
| CC(O)C(O)[C@H]1CNc2nc(N)[nH]c(=O)c2N1 (some centres not stated) | inactive |
| O[Si](CCCN1CCCCC1)(c1ccc(F)cc1)C1CCCCC1 (configuration not stated) | inactive |
| N=S(=O)(O)Cc1noc2ccccc12 | inactive |
